mHTT CaM bind = mHTT-calmodulin interaction abrogation. AID 1671202. 3.6% of 190,000 active. AlphaScreen His-mHTT/GST-CaM binding, luminescence. P42858. inhibition, % at 15 µM
Pf apPOL inh = Pf-apPOL DNA polymerase inhibition. Recombinant Pf-apPOL, molecular beacon fluorescence, 1.5 h. inhibition, % at 10 µM. AID 1794808. 0.25% of 210,000 active
A number is an active result; i = inactive; nt = no result shown; ! = a repeat was not active. Rows were chosen to be rich in hits. Some 3.6% of all compounds tested hit in one or more screens of this group. Rule as the data show it: active = inhibition above about 50%; inactive = the rest.

SMILES	mHTT CaM bind	Pf apPOL inh
Cc1nc(C)c(C(=O)N2CCC(Oc3nc4c(F)cccc4s3)CC2)s1	i	i
Cc1cc(/C=C2\SC(=O)NC2=O)c(C)n1-c1ccc(I)cc1	i	i
CCCCNC(=O)c1cnn2c(C)c(Cc3ccc(F)cc3)c(C)nc12	i	i
C(=Nc1c2ccccc2nc2ccccc12)c1cccc2c1OCOC2	i	nt
CN(C)c1cccc(C(=O)N2CCC(CCOCc3cccc(F)c3)CC2)c1	i	i
Cc1ccccc1CNC(=O)c1csc(-c2cn(C)c3ncccc23)n1	72	i
CCCCCCN1C[C@H](n2cc(-c3ccc(F)cc3)nn2)[C@@H](O)C[C@@H]1c1ccc(OC)cc1	67	i
COc1ccc(Cc2nnc(NC(=O)Nc3cccc(C(F)(F)F)c3)o2)cc1	i	i
Cc1c(C)n(CC(O)CN2CCN(Cc3ccccc3)CC2)c2ccccc12 (centres undefined)	i	i
COc1cc([N+](=O)[O-])ccc1N=Cc1cc([N+](=O)[O-])ccc1O	i	i
CCOc1cc(/C=C2\C(=O)ON=C2C)cc(Cl)c1OCc1ccccc1F	96	i
CC(=O)NC(c1ccc(C(C)C)cc1)c1cc(Cl)c2cccnc2c1O (centres undefined)	100	i
Cc1cccc(NC(=O)Cn2nnc(-c3ccccc3)n2)c1C	i	i
Cc1ccc(-c2noc(-c3ccc(NC(C)C)nc3)n2)cc1	i	i
CCOC(=O)C1CCN(CC(O)COc2ccc(C34CC5CC(CC(C5)C3)C4)cc2)CC1 (centres undefined)	i	i
N#Cc1nc(COc2ccccc2Cl)oc1NCCCn1ccnc1	100.0	i
Cc1cc(C)nc(Sc2ccc(S(=O)(=O)C(F)(F)F)cc2[N+](=O)[O-])n1	i	i
COc1cc(C)c(C)cc1S(=O)(=O)NCCCc1ccc(N(C)C)cc1	57	i
COc1ccc(Cl)cc1NC(=O)c1cc(-c2cccc(Cl)c2)on1	i	i
CSc1ccc(C2C(C#N)=C(N)Oc3cc(N(C)C)ccc32)cc1 (centres undefined)	i	i
COc1cc(/C=C2/C(=N)N3N=C(CC(C)C)SC3=NC2=O)cc(OC)c1OC	i	i
CCCCN1C(c2cccc(C)c2)=NS(=O)(=O)c2cc(NC(C)=O)ccc21	i	i
CC(C)CC1C(=O)N(Cc2cn(CCC3OCCO3)nn2)CCS(=O)(=O)N1Cc1ccc(-c2ccc(F)cc2)cc1 (centres undefined)	68	i
Cc1cccc(N2CCN(C(=O)c3cn4cc(C)ccc4n3)CC2)c1	i	i
CCC(CO)NCC(O)Cn1c(C)c(C)c2ccccc21 (centres undefined)	i	i
SMILES	mHTT CaM bind	Pf apPOL inh
O=[N+]([O-])c1ccc2nc(Cl)c(Cl)nc2c1	i	nt
CC1CCN(CCCNc2ccc(-c3nc(-c4cccc(F)c4)no3)cn2)CC1	i	i
Cc1ccc(/C=C2\C(=O)Nc3ccc(Br)cc32)s1	i	i
N#Cc1c([N+](=O)[O-])cc([N+](=O)[O-])cc1S(=O)(=O)Cc1ccccc1	79	i
O=C(NCc1csc(C2CCN(C(=O)Cc3ccccc3Cl)CC2)n1)C1CCC1	i	i
Cc1nc(C)c2c(n1)N(Cc1cccs1)C(=O)CC2	i	i
COc1ccc(NC(=O)Cn2nc3c(cc2=O)CCC3)cc1Cl	i	i
C=CCn1c(=N)n(CC(=O)c2ccc(Cl)c(Cl)c2)c2ccccc21	i	i
COc1ccc(C=CC(=O)Oc2cc(C)[nH]c(=O)c2[N+](=O)[O-])cc1OC	91	i
Cc1ccc(S(=O)(=O)N=S(Cc2ccccc2)CC2CC2(Cl)Cl)cc1 (centres undefined)	i	i
Nc1ncnc(NC2CCCC2)c1[N+](=O)[O-]	i	i
CC(C)C1C(=O)N(Cc2cn(CCC3OCCCO3)nn2)CCS(=O)(=O)N1Cc1ccc(-c2ccncc2)cc1 (centres undefined)	i	i
COc1ccccc1CNC(=O)C1CCN(S(=O)(=O)N(CC(C)C)CC(C)C)CC1	i	i
NNC(=O)CNC(=O)c1ccccc1	i	62
COCCN1CCC(N2CCCN(C(=O)c3cccc(N(C)C)c3)CC2)C1=O (centres undefined)	i	i
CC(Oc1ccccc1)C(=O)N1CCC(n2nc(-c3ccsc3)ccc2=O)CC1 (centres undefined)	71.2	i
Cc1cc(O)c(C(C)(C)C)cc1Sc1cc(C(C)(C)C)c(O)cc1C	100.3	nt
Cc1ccc([C@H]2C[C@H](O)[C@@H](n3cc(C4CC4)nn3)CN2Cc2cccs2)cc1	100	i
CC1=NN(c2nc3ccccc3s2)C(=O)C1	93.7	i
O=C(CC1CCCCN1S(=O)(=O)c1cccs1)NCc1ccc2c(c1)OCO2 (centres undefined)	i	i
COc1ccc(NS(=O)(=O)c2cc(C(F)(F)F)cc(C(F)(F)F)c2)c([N+](=O)[O-])c1	nt	i
O=C(CC1CCN(C(=O)c2ccccc2)CC1)NC1CC1	i	i
O=C(CSc1nn2c(SCC(=O)c3cccs3)nnc2s1)c1cccs1	i	i
COc1ccc(C(=O)Nc2nc3ccc(C)cc3s2)cc1OC	51!	i
COC(=O)C(C)NC(=O)N1CCC2(CC1)Nc1ccccc1-n1cccc12 (centres undefined)	55	i
SMILES	mHTT CaM bind	Pf apPOL inh
COc1cc2c(cc1OC)C(COc1ccc(F)cc1)N(C(=O)Cc1ccc(F)cc1)CC2 (centres undefined)	61	i
O=C(CNCc1ccccc1)N1c2ccccc2Sc2ccc(Cl)cc21	97.2	i
Cc1cc(Nc2ccc(NC(=O)c3sc(C)nc3C)cc2)nc(N2CCCC2)n1	i	i
COC(=O)Nc1ccc(S(=O)(=O)NC(C)=O)cc1	i	i
CCNC(=O)c1c(NC(=O)c2ccccc2)sc2c1CCCC2	i	i
CC(=O)Nc1ccc(C2(C(=O)N3CCN(c4ccccc4)CC3)CCCCC2)cc1	91	i
O=C(CCc1ccccc1)N1CCC(c2ccn3ncc(C(=O)N4CCOCC4)c3c2)CC1	i	i
O=C(NC1CCCCC1)c1ccc(Cn2cncn2)cc1	i	i
COc1ccc(/C=C2/SC(c3ccccc3)=NC2=O)c(OC)c1OC	i	i
Cc1ccc(C(=O)N2CCC(CC(=O)NCCCN(C)c3ccccc3)CC2)cc1	51	i
Cc1cc(C)cc(C(=O)Nc2ccc3c(c2)Sc2ncccc2C(=O)N3C)c1	72.9	i
Cc1[nH]c(C(=O)N2CCC(CC(=O)NCCc3c[nH]c4ccccc34)CC2)c(C)c1C	89.8	i
COc1ccc2[nH]cc(CCN3CC(C(=O)Nc4cccc(C)c4C)CC3=O)c2c1 (centres undefined)	i	i
CCN1CCN(c2cc(-c3nc(-c4ccccc4)no3)c3ccccc3n2)CC1	66	i
Cc1ccccc1NC(=O)C12CC3CC(C1)CC(C(=O)Nc1ccccc1C)(C3)C2	i	i
O=C(CCCOc1ccc(Cl)cc1)Nc1nccs1	i	52
Cc1ccc(C2CC(c3cccn3C)=NN2C(=O)CN(C)C(=O)C2CCC2)cc1 (centres undefined)	53.9	i
COc1cccc(C2=NC(C(C)C)NC(c3ccccc3O)C2)c1 (centres undefined)	i	i
Cc1cc(C)c(C#N)c(SC/C=C/c2ccccc2)n1	i	i
COc1ccc(OC)c(-c2cn3ccn(-c4ccc(F)c(Cl)c4)c(=O)c3n2)c1	i	i
